# The source made the active and inactive calls.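 The calls were made as follows, unless noted: active = visually confirmed hit in the image check and inhibition above 20%; inconclusive = visually confirmed hit but inhibition not above 20%; inactive = no visual hit in the image check.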
# Experiments:
# [1] = inhibitors of TNFa-induced NFkB p65 translocation, primary screen, imaging, HUVEC, MLSMR starter and 10KST1 sets (AID 438;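 active = inhibition above 20% together with a positive visual image hit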;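 also: compound added about 3h40 before a 20 min TNFalpha stimulation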;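 as to inhibition: signal is the nuclear over cytoplasmic p65 intensity ratio per well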); conditions: HUVEC TNFa-induced p65 nuclear translocation; cell count: measured here: nuclei count (cytotoxicity indicator), at 2.08 µM; inhibition: at 2 µM, stronger effect = higher value, 0% TNFa-plus-vehicle, 100% no-TNFa wells
# [2] = reduction of polyQ htt aggregates in cells – imaging, exon1htt(103Q)mCFP cells, high-content imaging, primary screen (AID 483;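 active = visual image review flags a hit and inhibition of aggregation exceeds 20%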;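 also: compound exposure lasted 3 days before fixation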;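 as to nuclei count: percent of the per-plate median nuclei count of sample wells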); conditions: exon1htt(103Q)mCFP cell line, aggregate imaging, at 2 µM; inhibition of aggregation: stronger effect = higher value; nuclei count: measured here: cell count, toxicity
# [3] = endothelial E-selectin expression blockers – imaging, HUVEC, immunofluorescence, MLSMR starter and 10KST1 sets, primary screen (AID 487); conditions: HUVEC TNFalpha-induced E-selectin immunofluorescence imaging, at 2 µM; inhibition: stronger effect = higher value; nuclei count: measured here: cell number, toxicity;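 as to inhibition: signal is fraction of cell area covered by stained E-selectin grains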;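 as to nuclei count: 100% = median nuclei count of all wells on the same plate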
# [4] = biological target: Voltage-gated potassium channel subunit beta-2 (Rattus norvegicus) (UniProt P62483); test: inhibitors of rat Kvbeta2 reductase activity – biochemical, NADPH fluorescence, primary screen (AID 622;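 active = fluorescence slope higher than the sample average by over 3 SD, cut at about -0.22 in these data, passing the limit was not always enough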;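 also: slope of raw intensity against log time taken from 70 to 1610 s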); conditions: recombinant KvBeta, 4-cyanobenzaldehyde reduction, at 10 µM, stronger effect = higher value
# Chain of Voltage-gated potassium channel subunit beta-2 (Rattus norvegicus) (P62483 whole entry, looked up): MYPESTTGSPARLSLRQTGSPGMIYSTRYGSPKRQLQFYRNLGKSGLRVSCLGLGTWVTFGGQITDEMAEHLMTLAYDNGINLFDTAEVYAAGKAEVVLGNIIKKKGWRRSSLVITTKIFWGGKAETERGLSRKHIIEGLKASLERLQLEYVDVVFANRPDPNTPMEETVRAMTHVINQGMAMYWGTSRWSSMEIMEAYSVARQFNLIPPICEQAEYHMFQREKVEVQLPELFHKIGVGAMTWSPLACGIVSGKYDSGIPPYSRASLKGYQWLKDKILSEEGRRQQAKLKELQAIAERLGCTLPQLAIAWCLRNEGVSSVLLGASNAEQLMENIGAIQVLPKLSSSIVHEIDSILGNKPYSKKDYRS
# [5] = biological target: Voltage-gated potassium channel subunit beta-2 (Rattus norvegicus) (UniProt P62483); test: enhancers of rat Kvbeta2 NADPH turnover – biochemical, NADPH fluorescence, primary screen (AID 623;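 active = NADPH fluorescence slope more negative than the mean of all samples by about 3 SD, 99.7% confidence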;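 also: fluorescence intensity change per second fitted from 20 to 320 s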); conditions: Recombinant KvBeta, NADPH fluorescence decrease slope, 10 min; at 10 µM; stronger effect = lower value
# [6] = biological target: Alpha-2C adrenergic receptor (Homo sapiens) (UniProt P18825); test: compounds altering alpha2C-coupled GIRK flux – cell-based, HEK293 alpha2C/GIRK1/2, thallium flux, primary screen (AID 624;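 active = fluorescence slope after compound addition differing from the mean of all screened samples at 99.7% confidence, in either direction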;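 also: slope of fluorescence ratio to pre-addition baseline per second over 15 to 24 s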); conditions: thallium flux BTC fluorescence, at 10 µM, actives lie on both sides
# Chain of Alpha-2C adrenergic receptor (Homo sapiens) (P18825 whole entry, looked up): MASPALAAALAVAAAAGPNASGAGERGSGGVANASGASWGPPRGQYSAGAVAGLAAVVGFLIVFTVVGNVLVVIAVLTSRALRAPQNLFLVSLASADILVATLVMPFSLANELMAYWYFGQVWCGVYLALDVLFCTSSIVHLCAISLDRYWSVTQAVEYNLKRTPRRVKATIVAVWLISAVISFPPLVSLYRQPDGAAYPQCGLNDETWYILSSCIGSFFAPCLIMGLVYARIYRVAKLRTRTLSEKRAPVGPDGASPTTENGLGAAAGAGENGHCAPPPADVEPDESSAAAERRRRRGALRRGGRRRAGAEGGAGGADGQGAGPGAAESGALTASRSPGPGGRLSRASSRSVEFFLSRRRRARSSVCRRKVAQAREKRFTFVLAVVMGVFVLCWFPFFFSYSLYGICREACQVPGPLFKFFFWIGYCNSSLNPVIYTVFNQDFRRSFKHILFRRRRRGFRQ
# [7] = blockers of RIG-like receptor reporter activation – cell-based, Sendai virus stimulus, luciferase, 10K MLSCN set, TLR/RLR signaling modifier project, primary screen (AID 602276;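 active = inhibition at or above 50% at 10 µM; inactive = inhibition below 50%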;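 also: firefly luciferase from ISG56 promoter only with Renilla not read in this screen; 0% = Sendai virus plus DMSO and 100% = medium plus DMSO without virus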); conditions: HEK293 RL24 IRF3 luciferase reporter, at 10 µM, stronger effect = higher value
# [8] = TLR3 IRF3 reporter activation blockers – cell-based, poly I:C stimulus, luciferase, 10K MLSCN set, primary screen (AID 602277;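 active = inhibition of the reporter signal at or above 50%; inactive = inhibition below 50%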); conditions: HEK293-TLR3 RL24 IRF3 luciferase reporter, at 10 µM, stronger effect = higher value
SMILES,cell count [1],inhibition [1],inhibition of aggregation [2],nuclei count [2] [%],inhibition [3],nuclei count [3] [%],fluorescence slope [4],NADPH fluorescence slope [5],slope [6],inhibition [7],inhibition [8]
O=C(Oc1ccccc1)c1cccc(COC(=O)c2cnccn2)c1,385,-1.6% (inactive),7.9% (inactive),103,20.7% (inactive),105,-0.425 (inactive),-5.1e-05 (inactive),0.00507 (inactive),5.8% (inactive),3.65% (inactive)
Cc1ccc2c(c1)NC(=O)C(CC(=O)NCCN(CC(C)C)CC(C)C)O2 (centres undefined),659,4.4% (inactive),7.8% (inactive),102,-11% (inactive),125,-0.584 (inactive),6e-06 (inactive),0.00608 (inactive),-16.7% (inactive),-6.31% (inactive)
COc1cc2c(c(OC)c1)C(c1ccncc1)CC(=O)N2 (centres undefined),624,-11.6% (inactive),-25.7% (inactive),111,-42.5% (inactive),116,-0.565 (inactive),-2.7e-06 (inactive),0.0063 (inactive),-9.07% (inactive),3.48% (inactive)
COc1ccccc1Cn1nnc2c(=O)[nH]c(C3CCN(C(=O)c4ccccc4Cl)CC3)nc21,324,3.2% (inactive),1.4% (inactive),109,-5.4% (inactive),98,-0.624 (inactive),-1.1e-05 (inactive),0.00545 (inactive),18.5% (inactive),40.2% (inactive)
COc1ccc(-n2ncc3c(=O)n(CC(=O)OCc4ccccc4)cnc32)cc1,506,5.2% (inactive),-19.6% (inactive),94.6,-26% (inactive),101,-0.377 (inactive),-4.4e-05 (inactive),0.00543 (inactive),-0.623% (inactive),3.88% (inactive)
O=C(Nc1ccc(N2CCOCC2)cc1)c1cc2ccccc2o1,775,-1.9% (inactive),7.2% (inactive),106,-29.4% (inactive),97.9,-0.479 (inactive),1.9e-05 (inactive),0.003 (inactive),-72.9% (inactive),-187% (inactive)
CSc1nc2ccc(Nc3nc(N4CCOCC4)nc(N4CCOCC4)n3)cc2s1,391,4.9% (inactive),6.4% (inactive),106,17.6% (inactive),110,-0.354 (inactive),-2.2e-05 (inactive),0.00663 (inactive),-24.9% (inactive),-49.5% (inactive)
CS(=O)(=O)c1ccc2nc(NC(=O)c3cccs3)sc2c1,351,-2.9% (inactive),4.4% (inactive),105,3.9% (inactive),104,-0.487 (inactive),-5.8e-05 (inactive),0.00673 (inactive),-10.7% (inactive),-21.1% (inactive)
CC1CCCCC1NC(=O)C1CCN(C(=O)NC2CCCCC2)CC1 (centres undefined),172,-4.9% (inactive),20.6% (inactive),71.9,2.1% (inactive),79.8,-0.448 (inactive),-4.6e-05 (inactive),0.00366 (inactive),13.5% (inactive),28.2% (inactive)
CCN1CCN(C(=O)C2CCN(C(=O)c3cc4sccc4n3CC)CC2)CC1,642,-12.2% (inactive),4.1% (inactive),85.3,-25.4% (inactive),115,-0.556 (inactive),-4.1e-05 (inactive),0.00649 (inactive),12.4% (inactive),45.3% (inactive)
COc1ccc(-n2nnnc2SCC(=O)c2ccc(O)c(O)c2)cc1,344,-6.5% (inactive),20.5% (inactive),91.8,-74.4% (inactive),112,-0.487 (inactive),-0.000117 (inactive),0.00395 (inactive),13.7% (inactive),16.9% (inactive)
Cc1nnc(NC(=O)c2ccco2)s1,697,1.3% (inactive),-21.8% (inactive),107,-34.3% (inactive),110,-0.521 (inactive),-3.3e-05 (inactive),0.00691 (inactive),3.15% (inactive),14.4% (inactive)
COCCCNC(=O)CCn1c(=O)c2ccccc2n(CC(=O)Nc2ccc(C)cc2C)c1=O,689,-7.3% (inactive),-6.5% (inactive),102,-48.2% (inactive),111,-0.502 (inactive),-1.8e-05 (inactive),0.00709 (inactive),8.73% (inactive),19% (inactive)
Nc1ncnc(Nc2ccccc2C(F)(F)F)n1,382,-3.3% (inactive),-11.5% (inactive),100,-8% (inactive),107,-0.487 (inactive),4.7e-05 (inactive),0.00593 (inactive),-28.4% (inactive),-11.7% (inactive)

# Reference: PubChem BioAssay
